Hits are enriched below; roughly 7.9% of the tested compounds scored in any of these assays.
SW480 rereplic: A quantitative high throughput screen for small molecules that induce DNA re-replication in SW480 colon adenocarcinoma cells | SW480 DNA re-replication, Hoechst DNA content imaging, 48 h | Potency, µM (top dose mostly 46.1 µM), for inactives: at the top dose re-replication activation, usual class: activators | actives 1.8% (n = 340,000) | AID 624297, 2012; also: % of control where 0% means no effect; nearly all actives have a fitted effect of over 55% in size
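Hoechst fluorescence of nuclei (405 nm excitation, 500-530 nm emission) measured by plate-scanning imager after 48 hr compound exposure at 37 C; re-replication scored as increased number of nuclei with elevated intensity.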
MCF10A rerep: A quantitative high throughput screen for small molecules that induce DNA re-replication in MCF 10a normal breast cells; MCF 10A DNA re-replication, Hoechst nuclear intensity, 48 h; Potency, µM (series often up to 46.1 µM), for inactives: at the top dose activity, positive = re-replication, usual class: activators; actives 2.9% (n = 350,000); AID 624296, 2012; also: % of control where 0% means no effect; nearly all actives have a fitted effect of over 50% in size
KB-3-1 cytotox: qHTS assay for MDR1-selective chemotherapeutics: Primary screen using the parental adenocarcinoma cell KB-3-1; actives 1.4% (n = 400,000); Potency, µM (doses to about 46.1 µM), most hits filed as cytotoxic; KB-3-1 viability, CellTiter-Glo ATP luminescence, 72 h; also: % is scaled to controls: 0 for no effect and ±100 for the full control effect; nearly all actives have a fitted effect of over 60% in size
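Screening of KB-3-1 cells (DMEM, 10% FBS, phenol-red free) ran from lowest to highest compound concentration; after 72 h at 37 °C viability was read luminescently and curves fitted.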
HT1080-NT tox: qHTS for induction of synthetic lethality in tumor cells producing 2HG: qHTS for the HT-1080-NT fibrosarcoma cell line; actives 1.6% (n = 360,000); HT-1080-NT fibrosarcoma viability, CellTiter-Glo ATP luminescence, 48 h; Potency, µM (doses to about 46.1 µM), inactives show top-dose activity, negative = less viability, usual class: cytotoxic;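 also: NT is the 2HG producing partner of a matched IDH1 knockdown line; 0% = DMSO-treated cells and -100% = media-only wells without cells; nearly all actives have a fitted effect of over 55% in size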
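Viability of the 2HG-overproducing fibrosarcoma line after 48 hours of compound exposure at 37 degrees C was determined by luminescence with CellTiter-Glo, and concentration-effect curves were then fitted and categorized.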
HT1080 IDH1KD tx: qHTS for induction of synthetic lethality in tumor cells producing 2HG: qHTS for the HT-1080-IDH1KD cell line. HT-1080 IDH1 knockdown viability, ATP luminescence, 48 h. Potency, µM (series often up to 46.1 µM), for inactives: at the top dose activity, negative = toxicity, hits mostly cytotoxic. actives 2% (n = 360,000). AID 686971, 2013;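 also: 0% = DMSO wells and -100% = cell-free medium wells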
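IDH1KD HT-1080 cells, 750/well, RPMI + 5% FBS; compound pinned after 2 h settling; 48 h, 37 °C; CellTiter-Glo luminescence; % activity normalised to DMSO and no-cell wells; curves fitted, classed by r2 and efficacy.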
KB-V1 cytotox: qHTS assay for MDR1-selective chemotherapeutics: Primary screen using the drug-selected MDR subline cells KB-V1; Potency, µM (titrated, usually from 46.1 µM), most hits filed as cytotoxic; KB-V1 MDR cells viability, CellTiter-Glo, 72 h; actives 3.4% (n = 400,000); also: % is scaled to controls: 0 for no effect and ±100 for the full control effect; nearly all actives have a fitted effect of over 60% in size
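Cytotoxicity via CellTiter-Glo luminescence after 72 h compound exposure at 37 degrees C. Cells: drug-selected KB-V1 line, DMEM phenol-red free plus 10% FBS. Compounds tested at multiple concentrations; normalized data fitted to concentration-effect curves.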
An asterisk follows results filed as active; i = inactive; ? = inconclusive; . = not tested or not shown; [ ] = dose if it differs, or a comment. Calls follow the shape of the dose curve; as a rule, active = well fitted curve in the direction sought with a large enough effect; inconclusive = small, poorly fitted or top-dose-only effect, or another doubt; inactive = no such curve, though single readings can be large; an effect the other way counts as inactive or inconclusive. Potency is read from the fitted curve at half-maximal effect.

SMILES | SW480 rereplic | MCF10A rerep | KB-3-1 cytotox | HT1080-NT tox | HT1080 IDH1KD tx | KB-V1 cytotox
O=C1CNC(=O)/C1=C/c1ccccc1 | 14% | -3% | i | 18% | 27% | i
CCOc1ccc(Cn2c3ccc(OC)cc3c3nc4ccccc4nc32)cc1OC | ? | 7.3µM* | i | -30% | ? | i
COC(=O)c1c(-c2ccc(OC)cc2)sc2ccc(N3CCOCC3)cc12 | 0% | 11% | 15µM* | -19% | -23% | i
O=C(OCn1ncc(Br)c(Br)c1=O)c1ccc(F)cc1 | 4.1µM* | 4.6µM* | 3.3µM* | 21µM* | 12µM* | 5.2µM*
CCc1cccc(CC)c1NC(=O)C1CN(S(=O)(=O)c2ccccc2)CCN1S(=O)(=O)c1ccccc1 (centres undefined) | 3% | 5% | i | 6% | 17% | i
CC(C)CC(c1nnnn1Cc1ccco1)N1CCN(c2cccc(Cl)c2)CC1 (centres undefined) | ? | ? | 10µM* | -20% | -22% | ?
CC(C)CC1=C/C(=C/c2ccc(-c3ccccc3)o2)C(=O)O1 | 2% | 26µM* | i | -14% | -6% | i
CC(C)(C)OC(=O)N1CCC[C@H]1C(=O)OCC(=O)Nc1cc(S(C)(=O)=O)ccc1Cl | -5% | ? | . | 6% | 11% | .
COC(=O)C1=CN(c2ccc(F)cc2)C(N)=C(C#N)C1c1ccccc1 (centres undefined) | . | . | ? | -27% | ? | ?
CCNS(=O)(=O)c1ccc(C(=O)OCc2cc(=O)oc3cc(OC)ccc23)cc1 | ? | 15µM* | i | 10% | -8% | i
O=c1c(Cc2c(F)cccc2Cl)c(O)ccn1C1CCCCCC1 | -32% | 0.18µM* | i | 2% | -3% | i
Cc1cccc(-n2cnc(C(=O)NNC(=S)Nc3ccc(Cl)cc3)c2)n1 | ? | 15% | 13µM* | -22% | -23% | i
CCn1cc(CNCc2ccc(OCC(O)CN(C)Cc3ccccc3)cc2)cn1 (centres undefined) | -3% | 20% | i | -20% | ? | i
CCN(CC)S(=O)(=O)c1cccc(C(=O)Nc2nc3cc4c(cc3s2)OCCO4)c1 | 2% | -5% | ? | 11µM* | ? | 4.6µM*
COC(=O)Cc1c(C)c2c(OCc3nn[nH]n3)cc(C)cc2oc1=O | -4% | 0% | i | 6% | 4% | i
Cc1cc2c(ncn2C)c(NS(=O)(=O)c2ccccc2Cl)c1C | 2% | 6% | i | 5% | 1% | ?
COCCCn1c(=N)c(C(=O)NCc2cccnc2)cc2c(=O)n3cc(C)ccc3nc21 | . | . | i | . | . | ?
Cc1cccc(-c2nc(CN3CCN(Cc4cccc(F)c4)CC3)c(C)o2)c1 | -22% | ? | i | 6% | 9% | i
CC(C)NC(=O)c1cc(-c2ccco2)nn1-c1ccc(Cl)cc1 | -1% | 10% | i | -3% | -15% | ?
Cc1cccc2cc(C#N)c(SCC(=O)N3CC(=O)Nc4ccccc43)nc12 | 7.3µM* | 0.65µM* | 0.82µM* | ? | ? | ?
CCOC(=O)C1CCN(C(=O)CCS(=O)(=O)Cc2ccccc2)CC1 | -1% | 3% | i | 9% | 7% | i
COc1ccc(/C=C/C(=O)c2c(C)cc(C)[nH]c2=O)c2ccccc12 | ? | 18µM* | ? | ? | 12µM* | i
Cc1noc2ncnc(Sc3c(Cl)cccc3Cl)c12 | ? | 4.5µM* | ? | ? | ? | ?
